Our source for the cell count values is PubChem BioAssay.

The nature of one experiment: viability loss with induced miR-34 in A549 – imaging, A549 dox-inducible miR-34, nuclei and caspase counts, primary screen (AID 1347080). Further: test concentration not given here. Conditions: A549 miR-34 inducible, Hoechst nuclei count, 48 h; measured here: total cells with miR-34 induction; stronger effect = lower value.
Take `CCOC(=O)Oc1c(OC)cc(C(=O)O[C@@H]2C[C@@H]3CN4CCc5c([nH]c6cc(OC)ccc56)[C@H]4C[C@@H]3[C@H](C(=O)OC)[C@H]2OC)cc1OC`: the cell count was determined as 6440.
Still for that read-out and setting: with `CO[C@H]1CC(O[C@@H]2/C(C)=C/C[C@@H]3C[C@@H](C[C@]4(CC[C@H](C)[C@@H](C5CCCCC5)O4)O3)OC(=O)[C@@H]3C=C(C)/C(=N/O)[C@H]4OC/C(=C\C=C\[C@@H]2C)[C@]43O)O[C@@H](C)C1O` (stereo not given in full) the figure was 9710.
On the same count and under the same terms, under `COC(=O)[C@@H]1CC(=O)O[C@H](C)C/C=C/C=C/[C@H](O)[C@H](C)C[C@H](CC=O)[C@H](OC2O[C@H](C)[C@@H](OC3C[C@@](C)(O)[C@@H](OC(=O)CC(C)C)[C@H](C)O3)[C@H](N(C)C)[C@H]2O)[C@H]1OC` (stereo not given in full) stands 11900.

Still in this experiment, the particulars now being: A549 miR-34 inducible, Hoechst nuclei count, 48 h; measured here: total cells without miR-34 induction.
Consider `CCC(=O)O[C@H]1CCC2C3CCc4cc(O)ccc4C3CC[C@@]21C` (stereo not given in full), for which the cell count came out at 11500.
Same read-out and setting: with `CC(C)CC(=O)N[C@H](C(=O)NC(C(=O)NC(CC(C)C)[C@@H](O)CC(=O)N[C@@H](C)C(=O)N[C@@H](CC(C)C)[C@@H](O)CC(=O)O)C(C)C)C(C)C` (stereo not given in full) the figure was 13300; with `CC(=O)N[C@@H]1[C@@H](O[C@H](C)C(=O)O)[C@H](O)[C@@H](CO)O[C@@H]1O`, 10000; with `CNS(=O)(=O)c1ccc(NC(=O)c2ccccc2C(=O)O)cc1` (tested in a mixture with another compound), 12700.
The same measure, in the same setting: under `CN1CC[C@]23c4ccccc4N[C@H]1[C@]21CCN(C)[C@H]3Nc2ccccc21` stands 10600.
Same read-out and setting: with `c1ccc(-c2[nH]ncc2-c2ccnc3ccccc23)nc1` the figure was 5570; with `C[C@H]1[C@H](C)CC[C@]2(C(=O)O[C@@H]3O[C@H](COC4O[C@H](CO)[C@@H](OC5O[C@@H](C)[C@H](O)[C@@H](O)[C@H]5O)[C@H](O)[C@H]4O)[C@@H](O)[C@H](O)[C@H]3O)CC[C@]3(C)C(=CC[C@@H]4[C@@]5(C)C[C@@H](O)[C@H](O)[C@@](C)(CO)C5CC[C@]43C)[C@H]12` (stereo not given in full), 9340.
On to `CCOCCOCCOCCOCCOCCOCCOCCOCCOCCO` (tested in a mixture with another compound), for which the cell count turned out to be 11800.
On to `CC[N+]1(C)[C@@H]2CC[C@H]1CC(OC(=O)[C@H]1CCC(C(=O)OC3C[C@H]4CC[C@@H](C3)[N+]4(C)CC)(c3ccccc3)c3ccccc31)C2` (stereo not given in full), for which the cell count amounted to 10100.
Same read-out and setting: under `Oc1cccc(-c2nc(N3CCOCC3)c3sccc3n2)c1` stands 2750; under `CC(C)(CO)C(O)C(=O)NCCC(=O)O` (stereo not given), 9770; under `CC12CCC3c4ccc(OC(=O)c5ccccc5)cc4CCC3C1CCC2O` (stereo not given), 11600.
The molecule `Nc1ncnc2c1c(I)cn2[C@@H]1O[C@H](CO)[C@H](O)C1O` (stereo not given in full) displayed a cell count of 1240.
As for `c1ccc2c3c([nH]c2c1)[C@H]1C2CCC([C@@H]4CCCN[C@H]24)N1CC3` (stereo not given in full), the cell count was 8710.
On the same count and under the same terms, with `CO[C@H]1C[C@H](O[C@H]2[C@H](C)[C@@H](OC3O[C@H](C)C[C@H](N(C)C)[C@H]3OC(C)=O)[C@@H](C)C[C@]3(CO3)C(=O)[C@H](C)[C@@H](OC(C)=O)[C@@H](C)[C@@H](C)OC(=O)[C@@H]2C)O[C@@H](C)[C@@H]1OC(C)=O` (stereo not given in full) the figure was 13400; with `CC(=O)OCC(=O)[C@@]1(O)CC[C@H]2[C@@H]3CCC4=CC(=O)CC[C@]4(C)C3(F)C(=O)C[C@@]21C` (stereo not given in full), 6960; with `CN(C)c1ccc(O)c2c1CC1CC3[C@@H](N(C)C)C(=O)C(C(N)=O)=C(O)[C@]3(O)C(=O)C1=C2O` (stereo not given in full), 5720.
Same read-out and setting: with `CCC(C)[C@H]1O[C@]2(CC[C@@H]1C)C[C@@H]1C[C@@H](C/C=C(\C)[C@@H](OC3C[C@H](OC)C(O[C@H]4C[C@H](OC)[C@@H](O)[C@H](C)O4)[C@H](C)O3)[C@@H](C)/C=C/C=C3\CO[C@@H]4[C@H](O)C(C)=C[C@@H](C(=O)O1)[C@]34O)O2` (stereo not given in full) the figure was 4580.
Same read-out and setting: with `CCC(C)N1CCC2(CC1)N=c1c(c3c4c5c(C)c(O)c3c(O)c1=NC(=O)/C(C)=C/C=C/[C@H](C)[C@H](O)[C@@H](C)[C@@H](O)[C@@H](C)[C@H](OC(C)=O)[C@H](C)[C@@H](OC)/C=C/O[C@@](C)(O5)C4=O)N2` (stereo not given in full) the figure was 8810.
Molecule `CCOC(=O)Oc1c(OC)cc(C(=O)O[C@@H]2C[C@@H]3CN4CCc5c([nH]c6cc(OC)ccc56)[C@H]4C[C@@H]3[C@H](C(=O)OC)[C@H]2OC)cc1OC` gave a cell count of 8100.
Same read-out and setting: with `CO[C@H]1CC(O[C@@H]2/C(C)=C/C[C@@H]3C[C@@H](C[C@]4(CC[C@H](C)[C@@H](C5CCCCC5)O4)O3)OC(=O)[C@@H]3C=C(C)/C(=N/O)[C@H]4OC/C(=C\C=C\[C@@H]2C)[C@]43O)O[C@@H](C)C1O` (stereo not given in full) the figure was 11100; with `COC(=O)[C@@H]1CC(=O)O[C@H](C)C/C=C/C=C/[C@H](O)[C@H](C)C[C@H](CC=O)[C@H](OC2O[C@H](C)[C@@H](OC3C[C@@](C)(O)[C@@H](OC(=O)CC(C)C)[C@H](C)O3)[C@H](N(C)C)[C@H]2O)[C@H]1OC` (stereo not given in full), 12600.
